The results in this text go back to PubChem BioAssay AID463173 (ICCB-Longwood Screening Facility, Harvard Medical School, 2010).

The campaign covered roughly 52,000 compounds. About 4,300 (8.3%) were called active. The entries come from a sample that favours actives as a whole. Values without a mark were called inactive. Rule as the data show it: active = survival mostly below about 52% (no sharp cut-off); inactive = mostly above about 56%.

The experiment relates to DeltatarO mutant. The experiment in a line: growth inhibition of S. aureus wild type versus tarO mutant, primary screen, teichoic acid synthesis inhibitors, RN4220, OD600 (AID 463173). The note with it: OD600, 18 h, stronger effect = lower value, screened at 18.75 µg/mL (by protocol).
On to `CCOC(=O)C1CCN(C(=O)c2ccc3c(c2)sc2nc(-c4ccc(C)cc4)cn23)CC1`, for which the survival was 98%.

Take `COc1cccc(CN(C(=O)c2oc3ccc(Br)cc3c2C)C2CCS(=O)(=O)C2)c1` (stereo not given): the survival was 40% (active). On to `Cc1cc(NC(=O)C2CCC(CNS(=O)(=O)c3ccc(Br)s3)CC2)ccc1Br` (stereo not given), for which the survival was 93%. Under `CS(=O)(=O)c1ccc2nc(NC(=O)c3ccccc3)sc2c1` stands 81%; under `Cc1ccc(NS(=O)(=O)c2c(C(=O)N3CCC(C)CC3)c(C)n(C)c2C)cc1Cl`, 126%; under `CCn1c(C(=O)NCc2ccccc2Br)cc2oc3ccccc3c21`, 48%. Under `Cc1cc2nc(-c3ccc(OCc4ccccc4F)cc3)cc(C(F)(F)F)n2n1` stands 45% (active); under `N#Cc1ccc(NC2=NS(=O)(=O)c3ccccc32)cc1`, 68%; under `CCc1cccc(NS(=O)(=O)c2ccc3c(c2)n(C)c(=O)c(=O)n3C)c1`, 73%. Take `CCCCOc1ccc(CNC(=O)c2ccc3c(c2)N(C)C(=O)C2CCCCN32)cc1` (stereo not given): the survival is 74%. For the compound `CC(C)(C)C(=O)Nc1ccc2nc(SCCOc3ccccc3Cl)sc2c1`, the survival was 89%. Turning to `COc1ccc(-c2cc(C(F)(F)F)n3nc(C(=O)Nc4cc(C(F)(F)F)ccc4Cl)cc3n2)cc1OC`, the survival was 152%. On to `CN(C)c1ccc(NC(=O)CN2CCN(CC(=O)Nc3ccc(Br)cc3)CC2)cc1`, for which the survival is 80%. Take `COCCCn1c(=N)c(S(=O)(=O)c2ccccc2)cc2c(=O)n3cc(C)ccc3nc21`: the survival is 68%. `CCCOc1ccc(-c2nc(SC)[nH]c(=O)c2C#N)cc1OC`: the survival was 79%. In the case of `CCCOc1cccc(C(=O)Nc2ccc(-c3nc4ccccc4o3)cc2)c1`, the survival was 77%. Under `O=C(Nc1c(C(=O)Nc2ccc(F)cc2)oc2ccccc12)c1ccccc1F` stands 40% (active). With `CCOc1ccccc1N(C)C(=O)c1sc2nc3n(c(=O)c2c1C)CCCC3`, the survival was 64%.

On to `CCS(=O)(=O)N1CCc2cc(C(=O)Nc3cc(C(F)(F)F)ccc3Cl)ccc21`, for which the survival was 48%. As for `CCCCCOc1ccccc1CN1C(=O)C(=O)c2cc(C)ccc21`, the survival was 151%. For the compound `O=C1CC(c2nc3ccccc3n2CCCCOc2ccccc2)CN1c1ccccc1Cl` (stereo not given), the survival was 58%. Consider `COC(=O)c1cc2sccc2n1Cc1nc(-c2ccc(C)cc2)oc1C`, for which the survival was 28% (active).

Take `CSc1nc(-c2ccc(Cl)cc2)nn1S(=O)(=O)c1ccc(NC(C)=O)cc1`: the survival was 43% (active). `Cc1nc2c3ccccc3nc(NNC(=O)CCC(=O)N3CCN(c4cccc(Cl)c4)CC3)n2n1`: the survival was 107%.

For the compound `Cc1ccc(NC(=O)CSc2nnc(-c3cc4occc4n3C)n2-c2ccccc2C)c(C)c1`, the survival was 88%.

As to `Cc1cc(C)c(NC(=O)Cn2c(=O)n(CC(=O)NCc3ccccc3Cl)c(=O)c3sccc32)c(C)c1`, the survival is 171%. To `COC(=O)c1sc(NC(=O)/C=C/c2ccc(OC)c(OC)c2)c(C(=O)OC)c1C` belongs 37% (active); to `COc1cc(OC)c(Nc2nc3ccccc3nc2-n2nc(C)cc2C)cc1Cl`, 97%; to `Cc1ccc(-n2c(=O)c3c(C)c(C(=O)N(C)C)sc3n(CC(=O)C(C)(C)C)c2=O)cc1C`, 107%. On to `COc1ccc(-c2onc(C)c2C)cc1S(=O)(=O)N1CCc2ccccc21`, for which the survival is 6% (active). On to `COc1cccc(CSc2nc3ccncc3n2CC(=O)Nc2ccc(OC)c(OC)c2OC)c1`, for which the survival is 98%. Consider `O=C(COc1ccc(F)cc1)Nc1nnc(S(=O)(=O)N2CCCC2)s1`, for which the survival was 39% (active). Consider `CCCCc1nn2c(=O)cc(COC(=O)c3cccc(Cl)c3)nc2s1`, for which the survival was 67%. In the case of `CC(=O)Nc1cc(-c2nc3ccccc3s2)ccc1C`, the survival is 83%. As for `CCC(C)(C)C(=O)Nc1ccc(Cl)cc1`, the survival was 93%.

On to `CCN1C(=O)c2ccccc2Sc2ccc(NC(=O)COc3ccc(Cl)cc3)cc21`, for which the survival is 91%. To `COc1ccccc1CNC(=O)CSc1nc(-c2ccc(OC)c(OC)c2)cc(C(F)(F)F)n1` belongs 55%; to `COc1ccc(Br)cc1CNC(=O)C1COc2ccccc2C1` (stereo not given), 49%; to `COc1ccc(NC(=O)c2ccc(-c3nc(CSc4ccccc4)c(C)o3)cc2)cc1OC`, 84%. Regarding `O=C(NCc1ccco1)C(c1cccs1)N(C(=O)C1COc2ccccc2O1)c1cccc(O)c1` (stereo not given), the survival was 63%.

Take `COc1ccc(S(=O)(=O)N2CCC(Oc3ccc(-n4cnnn4)cc3)CC2)cc1OC`: the survival is 77%. For the compound `CCCCN(Cc1ccccc1)C(=O)CN(C)S(=O)(=O)c1ccc2c(c1)c(=O)n(C)c(=O)n2C`, the survival is 128%.

For the compound `Cc1ccc(C)c(N2CCN(S(=O)(=O)c3cnc(N)nc3)CC2)c1`, the survival was 86%. On to `CC(C)CCNC(=O)c1cnc2sc(N3CCCCCC3)nn2c1=O`, for which the survival was 78%. Under `Cc1cccc(N(C)c2ccc3cc(S(=O)(=O)N4CCCC4)ccc3n2)c1` stands 96%. On to `CCOc1ccccc1NC(=O)Cn1nc2c3cc(F)ccc3n(Cc3cccc(C)c3)cc-2c1=O`, for which the survival is 72%. To `COC(=O)c1ccc(NC(=O)CC2C(=O)N(c3cccc(C)c3)C(=O)N2Cc2ccco2)cc1` (stereo not given) belongs 92%. For `Nc1nc(N)c(S(=O)(=O)c2ccccc2)c(Nc2ccccc2)n1`, the survival was 69%. On to `Cc1c(Cl)ccc2sc(N3CCN(C(=O)c4ccco4)CC3)nc12`, for which the survival was 69%.

`Cc1ccc(-c2nnc(SCc3ccccc3C)o2)cc1`: the survival was -5% (active). To `CCC(CC)C(=O)Nc1cc(-c2nc3cccnc3s2)ccc1C` belongs 57% (active); to `Cc1cc2n(n1)CCCN2C(=O)Nc1ccccc1C(F)(F)F`, 76%. Under `CCc1cccc(NC(=O)Cn2c(=O)n(CC(=O)NCCc3ccccc3)c(=O)c3ccccc32)c1` stands 102%; under `Cc1ccccc1-c1noc(-c2ccc(N3CCCC3)c([N+](=O)[O-])c2)n1`, 65%. Consider `COc1cccc(CNC(=O)COc2cc(=O)n(C)c3ccccc23)c1`, for which the survival is 72%.
